For the experiment, the system named is Salmonella enterica serovar Typhimurium SL1344. Kind of experiment: normalized intracellular growth (luminescence, IQM-normalized) in RAW264.7 macrophages (fraction of plate interquartile mean); higher = more bacterial growth (less inhibition). To be noted: 10 µM.

The structures appear in SMILES notation. ± gives the standard deviation of the averaged measurements. Over roughly 1,600 compounds, “normalized intracellular growth (luminescence, IQM-normalized) in RAW264.7 macrophages” has its median near 1; the lowest 2% begin near 0.43. Only a selection was taken, and the lowest values are over-represented in it overall.

Data on 47 compounds can be found in the supplement of paper PMC6331611.

On to `CN(C)[C@@H]1C(O)=C(C(=O)NCN2CCCC2)C(=O)[C@@]2(O)C(O)=C3C(=O)c4c(O)cccc4[C@@](C)(O)[C@H]3C[C@@H]12`, for which the normalized intracellular growth was 0.973 ± 0.013 (time point: T3 (3 h)) and 0.683 ± 0.41 (time point: Tfinal (~6 h)).
The corresponding values for `CN(C)c1cc(NC(=O)CNC(C)(C)C)c(O)c2c1C[C@H]1C[C@H]3[C@H](N(C)C)C(O)=C(C(N)=O)C(=O)[C@@]3(O)C(O)=C1C2=O` are 1.01 ± 0.05 and 1.02 ± 0.18.
The corresponding values for `C[C@H]1c2cccc(O)c2C(=O)C2=C(O)[C@]3(O)C(=O)C(C(N)=O)=C(O)[C@@H](N(C)C)[C@@H]3[C@@H](O)[C@@H]21` are 0.73 ± 0.065 and 0.173 ± 0.025.
In the same order, the values of `C=C1CC[C@H](O)C/C1=C/C=C1\CCC[C@]2(C)[C@@H]([C@H](C)/C=C/[C@H](C)C(C)C)CC[C@@H]12` are 1.04 ± 0.059 and 1.2 ± 0.086.
`CC(O)(CC(=O)O)CC(=O)O`: the normalized intracellular growth came out at 0.971 ± 0.034 (time point: T3 (3 h)) and 1.02 ± 0.061 (time point: Tfinal (~6 h)).
For the compound `C=NC(C(=O)NC1C(=O)N2C1SC(C)(C)C2C(=O)O)c1ccccc1` (centres undefined), the normalized intracellular growth (time point: T3 (3 h)) is 0.959 ± 0.021 and the normalized intracellular growth (time point: Tfinal (~6 h)) was 1.04 ± 0.011.
For `Cc1c(C)c2c(c(C)c1O)CCC(C)(CCCC(C)CCCC(C)CCCC(C)C)O2` (stereo not drawn) [alpha-TOCHOPHEROL], the normalized intracellular growth amounted to 0.999 ± 0.14 (time point: T3 (3 h)) and 1.1 ± 0.13 (time point: Tfinal (~6 h)).
In the same order, the values of `CCCCC/C=C/CCC(=O)N[C@H]1[C@H](Oc2c3cc4cc2Oc2ccc(cc2Cl)[C@@H](O[C@@H]2O[C@H](CO)[C@@H](O)[C@H](O)[C@H]2NC(C)=O)[C@@H]2NC(=O)[C@H](NC(=O)[C@@H]4NC(=O)[C@H]4NC(=O)C(Cc5ccc(c(Cl)c5)O3)NC(=O)[C@H](N)c3ccc(O)c(c3)Oc3cc(O)cc4c3)c3ccc(O)c(c3)-c3c(OC4O[C@H](CO)[C@@H](O)[C@H](O)[C@@H]4O)cc(O)cc3[C@@H](C(=O)O)NC2=O)O[C@H](CO)[C@@H](O)[C@@H]1O` (some centres undefined) [TEICOPLANIN [A(2-1) shown]] are 0.955 ± 0.07 and 1.07 ± 0.065.
The corresponding values for `Nc1ccc(S(N)(=O)=O)cc1` are 0.9673 ± 0.006 and 1.07 ± 0.1.
In the same order, the values of `C[C@H]1[C@H](NC(=O)/C(=N\OC(C)(C)C(=O)O)c2csc(N)n2)C(=O)N1S(=O)(=O)O` are 0.992 ± 0.04 and 0.2 ± 0.016.
As for `CC(=O)N[C@@H](CCC(N)=O)C(=O)O`, the normalized intracellular growth turned out to be 0.959 ± 0.023 (time point: T3 (3 h)) and 0.942 ± 0.11 (time point: Tfinal (~6 h)).
In the same order, the values of `CCCCC(CC)CCC(CC(C)C)OS(=O)(=O)O` (centres undefined) are 1.03 ± 0.031 and 1.1 ± 0.03.
In the same order, the values of `O=C(NCc1ccccc1)OCCO` are 1.24 ± 0.071 and 1.33 ± 0.083.
In the same order, the values of `O=c1[nH]c(=O)c2ccccc2o1` are 0.963 ± 0.026 and 1.02 ± 0.078.
Regarding `O=C(OOC(=O)c1ccccc1)c1ccccc1`, the normalized intracellular growth by setting is: (time point: T3 (3 h)) 1 ± 0.017; (time point: Tfinal (~6 h)) 1.05 ± 0.037.
On to `NCCC[C@H](N)C(=O)O`, for which the normalized intracellular growth runs as follows: (time point: T3 (3 h)) 0.972 ± 0.048; (time point: Tfinal (~6 h)) 0.966 ± 0.13.
In the same order, the values of `NS(=O)(=O)c1ccc(C(=O)O)cc1` are 1.006 ± 0.0098 and 0.964 ± 0.076.
The corresponding values for `CN(C)c1ccc(O)c2c1C[C@H]1C[C@H]3[C@H](N(C)C)C(O)=C(C(N)=O)C(=O)[C@@]3(O)C(O)=C1C2=O` are 1.01 ± 0.091 and 0.33 ± 0.14.
In the same order, the values of `OCc1ccccn1` are 1.02 ± 0.06 and 0.892 ± 0.1.
As to `CN(C)[C@@H]1C(O)=C(C(N)=O)C(=O)[C@@]2(O)C(O)=C3C(=O)c4c(O)ccc(Cl)c4[C@@](C)(O)[C@H]3C[C@@H]12`, the normalized intracellular growth runs as follows: (time point: T3 (3 h)) 0.846 ± 0.031; (time point: Tfinal (~6 h)) 0.23 ± 0.02.
The corresponding values for `C=C1c2cccc(O)c2C(=O)C2=C(O)[C@]3(O)C(=O)C(C(N)=O)=C(O)[C@@H](N(C)C)[C@@H]3[C@@H](O)[C@H]12` are 0.979 ± 0.029 and 0.103 ± 0.039.
The corresponding values for `CN(C)[C@@H]1C(O)=C(C(N)=O)C(=O)[C@@]2(O)C(O)=C3C(=O)c4c(O)cccc4[C@@](C)(O)[C@H]3[C@H](O)[C@@H]12` are 1.01 ± 0.074 and 0.0331 ± 0.014.
The corresponding values for `CN(C)[C@@H]1C(O)=C(C(N)=O)C(=O)[C@@]2(O)C(O)=C3C(=O)c4c(O)cccc4[C@@](C)(O)[C@H]3C[C@@H]12` are 0.598 ± 0.062 and 0.209 ± 0.048.
As to `CC(=O)Nc1ccc(C(=O)O)cc1`, the normalized intracellular growth by setting is: (time point: T3 (3 h)) 1.06 ± 0.055; (time point: Tfinal (~6 h)) 0.967 ± 0.1.
The corresponding values for `Nc1ccc(S(=O)(=O)O)cc1.Nc1ccc(S(=O)(=O)O)cc1.[Zn]` are 1.01 ± 0.047 and 1.15 ± 0.099.
In the same order, the values of `Nc1ncnc(Nc2ccc(Cl)cc2)n1` are 1.1 ± 0.074 and 0.945 ± 0.42.
The corresponding values for `FC(F)(F)COCC(F)(F)F` are 0.946 ± 0.09 and 0.9 ± 0.27.
`Nc1nccs1`: the normalized intracellular growth by setting is: (time point: T3 (3 h)) 1.03 ± 0.072; (time point: Tfinal (~6 h)) 0.911 ± 0.12.
The corresponding values for `CC(C)(O/N=C(\C(=O)N[C@@H]1C(=O)N2C(C(=O)[O-])=C(C[n+]3ccccc3)CS[C@H]12)c1csc(N)n1)C(=O)O` are 0.997 ± 0.078 and 0.806 ± 0.12.
Regarding `O.O.O=C([O-])CN(CCN(CC(=O)[O-])CC(=O)O)CC(=O)O.[Na+].[Na+]`, the normalized intracellular growth was found to be 0.978 ± 0.021 (time point: T3 (3 h)) and 1.02 ± 0.013 (time point: Tfinal (~6 h)).
Take `CC12CCC(CC1)C(C)(C)O2`: the normalized intracellular growth came to 1.02 ± 0.024 (time point: T3 (3 h)) and 0.96 ± 0.18 (time point: Tfinal (~6 h)).
The corresponding values for `NCc1ccc(S(N)(=O)=O)cc1` are 0.686 ± 0.071 and 0.0766 ± 0.0043.
The corresponding values for `O=C(OCc1ccccc1)c1ccccc1` are 0.966 ± 0.057 and 0.928 ± 0.069.
The corresponding values for `Cc1ncc([N+](=O)[O-])n1C` are 0.936 ± 0.053 and 0.98 ± 0.1.
On to `CN(C)CCc1c[nH]c2ccc(CS(=O)(=O)N3CCCC3)cc12`, for which the normalized intracellular growth was 0.989 ± 0.027 (time point: T3 (3 h)) and 1.14 ± 0.15 (time point: Tfinal (~6 h)).
In the same order, the values of `CCCNC(C)(C)COC(=O)c1ccccc1` are 0.828 ± 0.083 and 0.1174 ± 0.0011.
The corresponding values for `O=C(O)CN1C(=O)c2cccc3cccc(c23)C1=O` are 0.914 ± 0.099 and 1.05 ± 0.096.
The corresponding values for `CN(C)[C@@H]1C(O)=C(C(N)=O)C(=O)[C@@]2(O)C(O)=C3C(=O)c4c(O)ccc(Cl)c4[C@@H](O)[C@H]3C[C@@H]12` are 0.727 ± 0.11 and 0.176 ± 0.0084.
Regarding `C=C1c2c(Cl)ccc(O)c2C(=O)C2=C(O)[C@]3(O)C(=O)C(C(N)=O)=C(O)[C@@H](N(C)C)[C@@H]3[C@@H](O)[C@H]12.O=C(O)c1cc(S(=O)(=O)O)ccc1O`, the normalized intracellular growth turned out to be 1.01 ± 0.065 (time point: T3 (3 h)) and 0.0256 ± 0.0064 (time point: Tfinal (~6 h)).
The corresponding values for `CC1=C(C/C=C(\C)CCC[C@H](C)CCC[C@H](C)CCCC(C)C)C(=O)c2ccccc2C1=O` are 0.968 ± 0.067 and 1.08 ± 0.064.
In the same order, the values of `CCCCCNC(=N)N/N=C/c1c[nH]c2ccc(OC)cc12` are 1.05 ± 0.1 and 1.08 ± 0.037.
In the same order, the values of `CCC(=O)Oc1ccc2c(c1)CC[C@@H]1[C@@H]2CC[C@]2(C)[C@@H](OC(=O)CC)CC[C@@H]12` are 0.977 ± 0.092 and 0.934 ± 0.089.
Turning to `O=C([O-])C(O)[C@H](O)[C@@H](O)[C@H](O)[C@H](O)CO.O=C([O-])C(O)[C@H](O)[C@@H](O)[C@H](O)[C@H](O)CO.[Ca+2]` (some centres undefined), the normalized intracellular growth runs as follows: (time point: T3 (3 h)) 1.04 ± 0.019; (time point: Tfinal (~6 h)) 1.06 ± 0.18.
The corresponding values for `Cc1c(OCC(F)(F)F)ccnc1C[S@@+]([O-])c1nc2ccccc2[nH]1` are 0.98 ± 0.076 and 1.18 ± 0.11.
The corresponding values for `CC1=C(C)C(=O)C(C(CCCCCC(=O)O)c2ccccc2)=C(C)C1=O` (centres undefined) are 0.994 ± 0.042 and 1.18 ± 0.085.
In the same order, the values of `NC(=O)c1cc[n+](CC2=C(C(=O)O)N3C(=O)[C@@H](NC(=O)[C@@H](c4ccccc4)S(=O)(=O)[O-])[C@H]3SC2)cc1` are 0.999 ± 0.056 and 1.05 ± 0.028.
With `CCOc1ccc(NC(=O)CC(C)O)cc1` (centres undefined), the normalized intracellular growth by setting is: (time point: T3 (3 h)) 0.969 ± 0.045; (time point: Tfinal (~6 h)) 1.202 ± 0.0076.
